From PMC12136788 come the findings set out here.

Substitutions are numbered along the chain they refer to. In all, about 24,000 sequences were measured (“enrichment r”: median about 0.99, highest 2% from about 3.7 on). The list comes from a sample in which the highest values are over-represented; it also holds similar and randomly drawn sequences.

B1: 55555555_55559808_3342_CDS_ENSG00000115355_ENST00000336838|human|control|control (ssRNA)
RNA: GGGAGUUCUACAGUCCGACGAUCCAAAAGUUUAUACCUGUCAUCAGUACUUUGUUCAUCAUGUAAGAGUCGCUCCUUAUUUAACCCUAUCUUCUCAAGCUCAUGAGUUAAUUUUUCGAGAUCAUUGUUCAUCUGUUGGGUCUUCAACAGAGGAUUGAGCAUCA
B2: chr8:72542918:72542919:-_ENSMUSG00000031858_ENSMUST00000050561|mus_mus|FALSE|FALSE (ssRNA)
RNA: GGGAGUUCUACAGUCCGACGAUCAGCUAUCAAGCCAAGAGGAGCUGAGCUGGUCCCAUAACUGUCCUCCAUGGGAAAGCUAAAUAGCUGCCAGGAAGGAACCCUCUCAUUCAGGUCCAAUGGGACUUCUGCCUGAUGCUUAGGCAACAGAGGAUUGAGCAUCA
B3: chr7:141441981:141441982:+_ENSG00000106028_ENST00000265304|hu_mus|hu_hu_hu_mus_False|8_88 (ssRNA)
RNA: GGGAGUUCUACAGUCCGACGAUCCUCAUGUCUUACAAACUGACGAAGUACCUGUAACACAGGUCUUCGAAACAUGGCUUCUGUUUUUCUUACAACCUAAUCUUUAGGCUUUUCCUAAAGGAAAGAAUAACCCGAGCAAAAUGACAACAGAGGAUUGAGCAUCA
B4: chr5:159492046:159492047:+_ENSG00000113312_ENST00000231238|hu_hu|FALSE|FALSE (ssRNA)
RNA: GGGAGUUCUACAGUCCGACGAUCAGUCAGCUUGUAAAGCUUUUGUUAUCUUUGUUAUCUGUUAUUAUUUGGAUUUUGAACGAAAUUGAUGGAGUACGAGCCGGUAGAGGAAUCCUGUUUGAUCUGGAAAUUUUCCGUGGAGAGCAACAGAGGAUUGAGCAUCA
B5: chr7:54825262:54825263:-_ENSG00000132432_ENST00000352861|hu_hu|hu_hu_hu_mus_False|58_58 (ssRNA)
RNA: GGGAGUUCUACAGUCCGACGAUCCUGCCGGCUGGGCUCCACAAACUGCAUUACCUGAUCCAUGUUUGUUGGAUGGCACACCUAAAACGUAGAGACACGUAGCUCAGGAGAGAACCGAGCCCAACGGAACCGGAAGCUGGCAACCAACAGAGGAUUGAGCAUCA
B6: chr2:148701057:148701058:-_ENSG00000115947_ENST00000542387|hu_hu|FALSE|FALSE (ssRNA)
RNA: GGGAGUUCUACAGUCCGACGAUCUGACCGCAGGUUUUUGCUGAUAUUGAAAUGCUUCUGUAGUACUUCUUGCACACUUCUAUCUUCUGAGAGAUACUGAACAUUUUCAUUCCACUUCUCAGCAAAAACCUUGUCUGGAAACUCCAACAGAGGAUUGAGCAUCA
B7: chr15:59961163:59961164:-_ENSG00000140299_ENST00000607373|hu_mus|FALSE|FALSE (ssRNA)
RNA: GGGAGUUCUACAGUCCGACGAUCGCCGACAUACUCCAUGGGAACAAGCUCUGCCAGCUCGGCCAAGUUAAAGACGUAUCUGAUCUUCUGACUGAACUUUGAACUGAUAAAUGGUCGUGUAACAGCCAGAAGUGUUCGGAUAAACAACAGAGGAUUGAGCAUCA
B8: 6624775_6624895_1421_CDS_ENSMUSG00000041272_ENSMUST00000039987|mouse|control|control (ssRNA)
RNA: GGGAGUUCUACAGUCCGACGAUCGCUCGGAUGCAUGGCGGUGAGCUGAGGAGUCAUUCCUGGUUGUUGGUGAUAGUGAGAACUUAGGUACAGAGCUGAGUGGGCCUGGCUGGGCCCAUGGAAUACUGACGGCUUUGAGUUGACCAACAGAGGAUUGAGCAUCA
B9: chrX:35795285:35795286:-_ENSMUSG00000016534_ENSMUST00000061755|mus_mus|FALSE|FALSE (ssRNA)
RNA: GGGAGUUCUACAGUCCGACGAUCGAAAUUCAUCUCCCAUUCUGCAUAAAGGCAAGUACCCUUUGAAUCUGUCAAAUUAACUAUCAAUGCAUUGGACUGAACGGCUCCUAGGAACAGAAAGAUCAGGAUGAGCUUUGCGCCUUUCAACAGAGGAUUGAGCAUCA
B10: 74470573_74471800_972_CDS_ENSMUSG00000021577_ENSMUST00000022062|mouse|control|control (ssRNA)
RNA: GGGAGUUCUACAGUCCGACGAUCGUUGAUGAGAAUCCCCCCCUCUCCACGACACCCUUCUGUGAUGAGGCAGCCAGCACCGUAUAUACCUGUGGGGUGGAACUGAACAAAUUCUAAGUCCUGGCAAGGCAAACCAGCCCUAGUCAACAGAGGAUUGAGCAUCA
B11: chr1:150192741:150192742:-_ENSG00000143401_ENST00000314136|hu_hu|motif|central (ssRNA)
RNA: GGGAGUUCUACAGUCCGACGAUCUUAAUUAUGGGCUAAAAAUGACUAAUACAGUAAGCUUGAAUUUAAAAAAUUAAGUCGGAAUAAAUUGCUAGGGAAUUCCACAAUGGGAGUCAAUGAAAAUUUUUCUCUACAUACAAUAUGCAACAGAGGAUUGAGCAUCA
B12: chr1:109605286:109605287:-_ENSG00000197780_ENST00000461096|hu_mus|hu_hu_hu_mus_True|18_38 (ssRNA)
RNA: GGGAGUUCUACAGUCCGACGAUCAAGUUUCAGAGUAACAUUCAGUAACCUCUUUAAAUGCAAUUAUCCUUAUUAUAAGCUAAGCAGAAUAAUAAUUUAAUACAUAGAGUGAACUACCACAAAACCUUGAACCGCGAAAAUGGUCAACAGAGGAUUGAGCAUCA
B13: chr1:109605286:109605287:-_ENSG00000197780_ENST00000461096|hu_mus|hu_hu_hu_mus_True|18_98 (ssRNA)
RNA: GGGAGUUCUACAGUCCGACGAUCAAGUUUCAGAGUAUUCAGUGAUCACCUCUUUAAAUGCAAUUAUCCUUAUUAUAAGCUAAGCAGAAUAAUAAUUUAAUACCGUAAGUGAACUACCACAAAACCUUGAACCGCGAAAAUGGUCAACAGAGGAUUGAGCAUCA
B14: chr3:160150142:160150143:+_ENSG00000113810_ENST00000344722|hu_hu|motif|central (ssRNA)
RNA: GGGAGUUCUACAGUCCGACGAUCAAAACCUGCCAUAAAUUCAUUAAGCCUUUGUUUCCGAAGAUCUUCAUAUGCCUGUCGGAAACUGUCUCUUUCAUAAGUAAUUUUGUCCAAUUCUGCUACCCGUUGCAAAUACAAUUCUUCCAACAGAGGAUUGAGCAUCA
B15: chr1:150192741:150192742:-_ENSG00000143401_ENST00000314136|hu_hu|FALSE|FALSE (ssRNA)
RNA: B11 RNA with G80U, G81A

The target of this test is T1, UNK ZnF1-3 (human, UniProt Q9C0B0 31-174).
T1 sequence: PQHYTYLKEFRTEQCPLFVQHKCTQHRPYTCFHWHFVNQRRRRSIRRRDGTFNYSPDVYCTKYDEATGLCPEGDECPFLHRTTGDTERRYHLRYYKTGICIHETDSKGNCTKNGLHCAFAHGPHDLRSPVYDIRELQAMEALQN
The experiment in a line: nsRBNS (natural sequence RNA bind-n-seq); RBNS binding buffer (assumed for nsRBNS): 25 mM Tris pH 7.5, 150 mM KCl, 3 mM MgCl2, 0.01% Triton X-100, 500 ug/ml BSA, 20 U/ml SUPERase-In, 4 C; UNK is unkempt and MSI1 is Musashi-1; names of the RNAs are library labels; protein concentration not given here; high values mean tight binding.
In turn, B1 yielded a binding signal of 0.637 enrichment R.

B2: the binding signal is 1.1 enrichment R.

In the case of B3, the binding signal was 0.719 enrichment R.

Consider B4, for which the binding signal was determined as 3.66 enrichment R.

On to B5, for which the binding signal stood at 1.08 enrichment R.

Take B6: the binding signal is 0.287 enrichment R.

On to B7, for which the binding signal stood at 0.638 enrichment R.

As to B8, the binding signal was determined as 1.32 enrichment R.

B9 gave a binding signal of 1.22 enrichment R.

For the molecule B10, the binding signal is 1.28 enrichment R.

B11: the binding signal amounted to 6.83 enrichment R.

As for B12, the binding signal amounted to 0.848 enrichment R.

In turn, B13 showed a binding signal of 0.885 enrichment R.

B14 had a binding signal of 1.2 enrichment R.

Molecule B15 registered a binding signal of 4.88 enrichment R.
